# From PubChem BioAssay (NCATS)
# “And” between values parts separate entries of the source, which are not always exact repeats. Equal entries are not always repeated. Values without a mark were called inactive. Records with an inconclusive call do not appear. Entries that show only a call come without a potency. The source made the active and inactive calls. Calls follow the shape of the dose curve; as a rule, active = well fitted curve in the direction sought with a large enough effect; inconclusive = small, poorly fitted or top-dose-only effect, or another doubt; inactive = no such curve, though single readings can be large; an effect the other way counts as inactive or inconclusive.
# Tests used:
# [1] = molecular target: Cytochrome P450 3A4 (Homo sapiens) (UniProt P08684); test: qHTS Assay for Inhibitors and Substrates of Cytochrome P450 3A4 (AID 884); also: nearly all actives have a fitted effect of over 50% in size; also: potency is read from the fitted curve at half-maximal effect; as to activity change, negative = inhibition: series mostly up to about 57 µM
# Sequence of Cytochrome P450 3A4 (Homo sapiens) (P08684 whole entry, looked up): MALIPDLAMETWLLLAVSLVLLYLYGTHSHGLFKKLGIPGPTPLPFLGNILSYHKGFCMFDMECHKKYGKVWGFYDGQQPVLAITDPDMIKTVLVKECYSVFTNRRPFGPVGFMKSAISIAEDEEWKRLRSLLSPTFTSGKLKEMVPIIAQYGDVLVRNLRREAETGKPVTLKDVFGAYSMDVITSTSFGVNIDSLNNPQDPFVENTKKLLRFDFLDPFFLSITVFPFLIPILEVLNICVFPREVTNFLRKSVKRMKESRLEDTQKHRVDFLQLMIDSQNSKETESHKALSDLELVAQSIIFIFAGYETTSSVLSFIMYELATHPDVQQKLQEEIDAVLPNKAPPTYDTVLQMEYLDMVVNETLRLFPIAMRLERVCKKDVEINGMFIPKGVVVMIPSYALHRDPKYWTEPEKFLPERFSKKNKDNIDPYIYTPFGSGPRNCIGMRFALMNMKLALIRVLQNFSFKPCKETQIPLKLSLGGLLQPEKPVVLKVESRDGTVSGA
# Procedure, shortened: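 20 nM human CYP3A4 with 25 uM Luciferin-PPXE (at KM) in 200 mM KPO4, preincubated 10 min with compound; NADPH regeneration started a 60 min RT reaction. Luciferin detected by luminescence, normalized to 57 uM ketoconazole as full inhibition.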
# [2] = molecular target: Cytochrome P450 2D6 (Homo sapiens) (UniProt P10635); test: qHTS Assay for Inhibitors and Substrates of Cytochrome P450 2D6 (AID 891);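 also: luciferin methyl ether substrate demethylated by CYP2D6 with NADPH regeneration; nearly all actives have a fitted effect of over 60% in size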
# Sequence of Cytochrome P450 2D6 (Homo sapiens) (P10635 whole entry, looked up): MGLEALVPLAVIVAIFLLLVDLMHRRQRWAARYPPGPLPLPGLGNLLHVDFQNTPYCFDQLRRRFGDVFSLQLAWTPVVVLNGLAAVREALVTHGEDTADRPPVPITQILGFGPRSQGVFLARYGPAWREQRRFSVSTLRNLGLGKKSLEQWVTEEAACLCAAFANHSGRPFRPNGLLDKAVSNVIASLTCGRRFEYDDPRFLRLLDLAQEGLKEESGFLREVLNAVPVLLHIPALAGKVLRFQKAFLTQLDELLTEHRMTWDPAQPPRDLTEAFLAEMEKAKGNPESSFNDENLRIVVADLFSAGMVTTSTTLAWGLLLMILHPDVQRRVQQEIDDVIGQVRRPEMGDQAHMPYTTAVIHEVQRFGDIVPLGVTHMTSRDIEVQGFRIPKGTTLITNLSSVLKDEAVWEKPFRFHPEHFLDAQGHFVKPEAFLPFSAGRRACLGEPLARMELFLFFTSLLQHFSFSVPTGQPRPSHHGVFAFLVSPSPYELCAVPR
# Procedure, shortened: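 Human CYP2D6 (5 nM) with 30 uM Luciferin-ME EGE (at Km) in 100 mM KPO4, compound preincubated 10 min, then NADPH regeneration system for 60 min at room temperature. Luciferin read by luminescence; normalized to 1.43 uM quinidine.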
# [3] = molecular target: Cytochrome P450 2C19 (Homo sapiens) (UniProt P33261); test: qHTS Assay for Inhibitors and Substrates of Cytochrome P450 2C19 (AID 899); also: nearly all actives have a fitted effect of over 60% in size; also: potency is read from the fitted curve at half-maximal effect
# Sequence of Cytochrome P450 2C19 (Homo sapiens) (P33261 whole entry, looked up): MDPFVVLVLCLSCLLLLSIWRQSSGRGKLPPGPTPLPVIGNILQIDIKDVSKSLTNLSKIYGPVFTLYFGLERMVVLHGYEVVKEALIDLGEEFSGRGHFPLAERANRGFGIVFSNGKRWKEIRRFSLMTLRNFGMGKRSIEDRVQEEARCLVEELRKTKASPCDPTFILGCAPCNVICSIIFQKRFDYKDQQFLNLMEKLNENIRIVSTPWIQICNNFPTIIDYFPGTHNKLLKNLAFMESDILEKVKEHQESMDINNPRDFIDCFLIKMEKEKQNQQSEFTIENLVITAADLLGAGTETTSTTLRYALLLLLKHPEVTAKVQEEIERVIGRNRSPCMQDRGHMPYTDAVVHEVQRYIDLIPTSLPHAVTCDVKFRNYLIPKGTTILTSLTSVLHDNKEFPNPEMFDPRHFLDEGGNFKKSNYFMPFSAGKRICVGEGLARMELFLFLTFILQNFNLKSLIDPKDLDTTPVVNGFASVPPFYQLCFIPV
# Procedure, shortened: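 Human CYP2C19 (5nM) with Luciferin-H EGE at 10uM (its KM) in 50mM KPO4 was preincubated with compound for 10 min at 37C. NADPH regeneration started a 60 min 37C reaction. Luciferin was read by luminescence, normalized to 57uM ketoconazole.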
# [4] = molecular target: Cytochrome P450 3A4 (Homo sapiens) (UniProt P08684); test: qHTS Assay for Activators of Cytochrome P450 3A4 (AID 885); also: nearly all actives have a fitted effect of over 65% in size
# Procedure, shortened: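 Steps: enzyme/substrate mix dispensed; compound added, 10 min RT; NADPH regeneration solution added, 60 min RT; luciferin detection buffer stops reaction; 20 min later luminescence measured.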
# [5] = Confirmation and Secondary Assay for Modulators of Hemoglobin Beta Chain Splicing at IVS2 654 locus (AID 910);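 also: per-well total GFP intensity by laser scanning cytometry after 2-day treatment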
# Procedure, shortened: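 HeLa cells stably carrying EGFP interrupted by mutant beta-globin IVS2-654 intron (CMV-driven) were treated with compound for 2 days at 37C; corrected splicing was scored as total peak GFP intensity per well (488 nm excitation, 500-520 nm emission).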
# [6] = Confirmation and Secondary Assay for Modulators of Hemoglobin Beta Chain Splicing at IVS2 705 locus (AID 930);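 also: HeLa cells stably expressing the EGFP-705 splicing reporter; series mostly up to about 46 µM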
# Procedure, shortened: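 Restored EGFP fluorescence after 2-day compound exposure reports splicing correction in IVS2-705 EGFP reporter HeLa cells; positive control was 500 nM splice-blocking PNA oligo. Signal measured as well total peak GFP intensity (488 nm excitation).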
compound,measurement,setting,value
Cc1ccccc1OC1C=CC(C#Cc2ccc(Br)cc2)OC1CO (stereo unspecified),"activity change, negative = inhibition",[1],-26.7% [at 11.4 µM]
same,Potency,[2],inactive
same,Potency,[3],inactive
Cc1ccc(/C=C/C2=CC3(C)CC2(C)C(c2ccc(C)cc2)CC3=O)cc1 (stereo unspecified),Potency,[1],3.98 µM (active)
same,Potency,[2],inactive
COc1cccc(-c2cc(=O)c3ccc(OC)cc3o2)c1,Potency,[1],7.94 µM (active)
same,Potency,[4],inactive
same,outcome,[5],inactive
same,outcome,[6],inactive
C=C1C2CC[C@@]3(C)C(c4ccoc4)OC(=O)C[C@@]13OC1CC(OC(C)=O)C(C)(C)C(CC(=O)OC)[C@@]12C (stereo partly specified),Potency,[1],1.26 µM (active)
same,Potency,[4],inactive
same,outcome,[5],inactive
same,outcome,[6],inactive
COc1c2c(cc3occ(-c4ccc5c(c4)OCO5)c(=O)c13)OC(C)(C)C=C2,Potency,[1],2.51 µM (active)
same,Potency,[4],inactive
same,outcome,[5],inactive
same,outcome,[6],inactive
CCO[C@H](c1cc(OC)cc([N+](=O)[O-])c1OC)[C@H](C)/C=C\CC(=O)OC,Potency,[1],3.98 µM (active)
same,"activity change, positive = activation",[4],-72.1% [at 11.4 µM]
same,Potency,[3],0.398 µM (active)
COc1cc(O)c(C(=O)/C=C/c2ccc(O)c(OC)c2)c(OC)c1,Potency,[1],7.94 µM (active)
same,Potency,[4],inactive
same,outcome,[5],inactive
same,outcome,[6],inactive
COc1cc(OC)c2c(OC)c(-c3ccc4c(c3)OCO4)c(=O)oc2c1,Potency,[1],2.51 µM (active)
same,Potency,[4],inactive
same,outcome,[5],inactive
same,outcome,[6],inactive
CO[C@@H]1COC(=O)[C@@H](CCSC)NC(=O)C/C=C\[C@@H](C)COC(=O)CCC[C@H]1C,"activity change, positive = activation",[4],-30.5% [at 11.4 µM]
COC(=O)[C@@H]1C[C@@H]2CC[C@@H](O)C[C@@H]2N1Cc1ccc(N2CCN(C)CC2)cc1,Potency,[4],inactive
O=C1[C@H]2[C@H]3[C@H](O)[C@H](O)C/C(=N/OC[C@@H](O)COCc4ccco4)[C@@H]3CC[C@@H]2C(=O)N1C1CCCCC1,"activity change, positive = activation",[4],-51.1% [at 11.4 µM]
CO[C@@H]1COC(=O)C/C=C\[C@@H](C)COC(=O)[C@H](Cc2ccccc2)NC(=O)C/C=C\[C@H]1C,"activity change, positive = activation",[4],-39.1% [at 11.4 µM]
CO[C@@H]1COC(=O)CC=C[C@@H](C)[C@@H]2C=C[C@H](O)[C@@H](COC(=O)C/C=C\[C@H]1C)O2,"activity change, positive = activation",[4],-43.1% [at 11.4 µM]
COC(=O)c1cccc(C23CC4(C2)[C@H](CN(C)[C@@H]4c2ccccc2)C3c2ccc(Cl)nc2)c1 (stereo partly specified),Potency,[4],inactive
O=C1[C@H]2[C@H]3[C@H](O)[C@H](O)C/C(=N/OC[C@@H](O)COCc4ccco4)[C@@H]3CC[C@@H]2C(=O)N1c1cccc(Oc2ccccc2)c1,"activity change, positive = activation",[4],-40.2% [at 11.4 µM]
CO[C@H]1COC(=O)[C@@H](C)COC(=O)[C@@H](Cc2ccccc2)NC(=O)C/C=C\[C@H]1C,"activity change, positive = activation",[4],-36.8% [at 11.4 µM]
N#Cc1ccc(C23CC4(C2)[C@H](CN(Cc2ccc(C(F)(F)F)cc2)[C@@H]4c2ccccc2)C3c2ccccc2)cc1 (stereo partly specified),Potency,[4],inactive
COC(=O)C/C=C\[C@@H](C)[C@@H](/C=N\O[C@@H]1O[C@H](COC(C)=O)[C@H](OC(C)=O)[C@H](OC(C)=O)[C@H]1OC(C)=O)OC,"activity change, positive = activation",[4],-32.3% [at 11.4 µM]
C/C(CCN1CCCc2nc(C)c(C)cc21)=N\O[C@@H](C)c1cc(-c2c(C)cc(C)cc2C)no1,"activity change, positive = activation",[4],-56.9% [at 11.4 µM]
COC(=O)[C@@H]1C[C@H]2CC[C@H](O)C[C@H]2N1Cc1ccc(C)s1,Potency,[4],inactive
Cn1c(=O)cc(N)n(Cc2ccccc2)c1=O,Potency,[4],inactive
N#Cc1ccc(C23CC4(C2)[C@H](CN(Cc2ccc(-c5ccccc5)cc2)[C@@H]4c2ccccc2)C3c2ccccc2)cc1 (stereo partly specified),Potency,[4],inactive
COc1ccc(COC(=O)N/N=C2/C[C@@H](O)[C@@H](O)[C@@H]3[C@@H]4C(=O)N([C@@H](C)c5ccccc5)C(=O)[C@H]4CC[C@@H]23)cc1,"activity change, positive = activation",[4],-39.8% [at 11.4 µM]
COC(=O)[C@@H]1C[C@H]2CC[C@H](O)C[C@H]2N1Cc1ccc(-c2ccccc2)cc1,Potency,[4],inactive
CC1(C)CC(=O)c2c(oc3cc(O)c(O)cc23)C1,Potency,[4],inactive
C[C@H](O/N=C1/[C@H]2O[C@@H]2[C@@H](O)[C@H]2[C@H]1CCn1c(=O)n(-c3ccccc3)c(=O)n12)c1cn([C@H](CO)Cc2ccccc2)nn1,"activity change, positive = activation",[4],-48.5% [at 11.4 µM] and -48.2% [at 11.4 µM]
CO[C@@H]1COC(=O)C/C=C\[C@@H](C)COC(=O)[C@H](COCc2ccccc2)NC(=O)C/C=C\[C@H]1C,"activity change, positive = activation",[4],-56.3% [at 11.4 µM]
COC(=O)c1ccc(C23CC4(C2)[C@H](CN(C)[C@@H]4c2ccccc2)C3c2ccc(Cl)nc2)cc1 (stereo partly specified),Potency,[4],inactive
COc1cccc([C@H](O)Cn2cc(-c3cccc(CON=C(C)C)c3)nn2)c1,"activity change, positive = activation",[4],-43.8% [at 11.4 µM]
Cc1cc2c(nc1C)CCCN2C[C@H](C)O/N=C1/[C@H]2O[C@@H]2[C@@H](O)[C@H]2[C@H]1CCn1c(=O)n(-c3ccccc3)c(=O)n12,"activity change, positive = activation",[4],-35.6% [at 11.4 µM]
CC(C)(C)N1C(=O)[C@H]2[C@H]3[C@H](O)[C@H](O)C/C(=N/OC[C@@H](O)COCc4ccco4)[C@H]3CC[C@@H]2C1=O,"activity change, positive = activation",[4],-30.9% [at 11.4 µM]
CC(C)[C@@H](OCc1ccccc1)[C@H](C)/C=N\O[C@@H](C)c1cn([C@H](CO)Cc2ccccc2)nn1,"activity change, positive = activation",[4],-36% [at 11.4 µM] and -44.1% [at 11.4 µM]
O=C1[C@@H]2[C@H]3[C@H](O)[C@H](O)C/C(=N/OCc4ccccc4)[C@H]3CC[C@H]2C(=O)N1c1ccc(F)cc1F,"activity change, positive = activation",[4],-34.3% [at 11.4 µM]
CC(=O)OC[C@@H]1O[C@@H](O/N=C2/C[C@@H](O)[C@@H](O)[C@@H]3[C@@H]4C(=O)N(Cc5ccc6c(c5)OCO6)C(=O)[C@H]4CC[C@@H]23)[C@H](OC(C)=O)[C@H](OC(C)=O)[C@@H]1OC(C)=O,"activity change, positive = activation",[4],-36.6% [at 11.4 µM]
c1ccc(C2[C@H]3CN(CC4CCCCC4)[C@H](c4ccccc4)C34CC2(c2ccccc2)C4)cc1 (stereo partly specified),Potency,[4],inactive
CO[C@@H]1COC(=O)C/C=C\[C@@H](C)[C@@H]2C=C[C@H](O)[C@@H](COC(=O)CCC[C@H]1C)O2,"activity change, positive = activation",[4],-44.8% [at 11.4 µM]
